# High-throughput results deposited in PubChem by Broad Institute.
# Compounds with a hit are over-represented: about 1.8% of the library has one in this group of screens.
# DENV2 CPE: inhibitors of DENV2 cytopathic effect, primary screen, cell-based, plate reader, single concentration; AID 651640, 2012; DENV2-infected cells, cytopathic effect rescue; CPE inhibition, % at 9.99 µM; 350,000 tested, 1.7% active; in the data active means CPE inhibition above about 20%, passing the limit was not always enough; tested in BHK-21 cells;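 further: 0% = median of neutral control wells and 100% = median of positive control wells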
# ERp5 inh: inhibitors of ERp5-driven insulin aggregation, primary screen, biochemical, turbidity, absorbance 650 nm, single point; 90 min; inhibition, % at 9.99 µM; 350,000 tested, 0.05% active; AID 651711, 2012;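 active means mean replicate inhibition above about 25%, with every replicate also reaching it, limit read from the data, passing the limit was not always enough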
# ERAP1 HTS inh: human ERAP1 aminopeptidase inhibitors, primary screen, biochemical, single point, plate reader. Endoplasmic reticulum aminopeptidase 1 (Homo sapiens), Q9NZ08. AID 652197, 2013. 340,000 tested, 0.15% active. recombinant ERAP1, Leu-AMC fluorescence, 60 min. inhibition, % at 10.7 µM;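 active means mean replicate inhibition of at least 30%, or all replicates individually reaching that 30% level; inactive means mean below 30% and not every replicate reaching it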;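 further: 0% = neutral control wells and 100% = L-leucinethiol positive control wells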
# AF4-AF9 inh: inhibitors of AF4 peptide binding to AF9, primary screen, biochemical, AlphaScreen, biotin-AF4 peptide, FLAG-AF9, single point; Protein AF-9 (Homo sapiens), P42568; inhibition, % at 10 µM; 350,000 tested, 0.47% active;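 active means every replicate reaching a set inhibition limit, whatever the replicate mean, cut at about 25% in these data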;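 further: 0% = plate neutral control median and 100% = total signal loss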
# PDI turbidity: inhibitors of human PDI, primary screen, biochemical, turbidity, single point, plate reader; Protein disulfide-isomerase (Homo sapiens), P07237; PDI insulin aggregation turbidity, A650, 90 min; inhibition, % at 10 µM; 350,000 tested, 0.052% active; AID 588391, 2011;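 active means mean inhibition across replicates of 30% or more, whatever share of single replicates reach that level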
# * hit, by the source's call; ? = inconclusive; / = no result given.
SMILES,DENV2 CPE,ERp5 inh,ERAP1 HTS inh,AF4-AF9 inh,PDI turbidity
COc1cccc(S(=O)(=O)N[C@@H]2CC[C@H](CC(=O)NC3Cc4ccccc4C3)O[C@@H]2CO)c1,0,-3,-1,1,/
CCCCCCN(C(=O)CCCCCN1C(=O)NC(c2ccc(-c3ccccc3)cc2)C(C(=O)OCc2ccccc2)=C1C)C(C(=O)NCCCC)c1ccccn1 (stereo unspecified),23*,2,2,/,/
Cc1ccc(S(=O)(=O)Nc2ccc3c(c2)C(=O)N([C@@H](C)CO)C[C@@H](C)[C@@H](CN(C)C(=O)NC(C)C)OCCCC[C@@H](C)O3)cc1,0,7,-4,-3,/
Cc1noc(C)c1NC(=O)N(C)C[C@H]1Oc2c(NC(=O)C3CC3)cccc2C(=O)N([C@H](C)CO)C[C@H]1C,24*,2,1,-3,/
O=C(N[C@H]1CC[C@@H](CC(=O)N2CCC(Cc3ccccc3)CC2)O[C@@H]1CO)c1cnccn1,5,-4,4,0,/
COc1ccccc1NC(=O)N1CC(=O)N2[C@H](C1)[C@@H](c1ccc(C#Cc3ccc(F)cc3)cc1)[C@@H]2CO,69*,-3,-1,-1,/
Cc1cccc(NC(=O)c2nc[nH]c2C(=O)NCCN(CCNC(=O)c2[nH]cnc2C(=O)Nc2cccc(C)c2)CCNC(=O)c2[nH]cnc2C(=O)Nc2cccc(C)c2)c1,0,-2,1,6,-3
Nc1c(-c2ccccc2)nc2ncccn12,28*,5,-2,/,/
O=C(NCc1nc2ccccc2[nH]1)C1=C[C@@H](c2coc3ccccc3c2=O)C[C@@H](OCCCCO)O1,82*,-5,-2,-5,/
CCCNC(=O)N1CC2(CN(S(=O)(=O)c3cccc(OC)c3)C2)c2c(n(C)c3cc(OC)ccc23)[C@H]1CO,41*,/,/,-2,/
C[C@H](CO)N1C[C@H](C)[C@H](CN(C)C(=O)c2ccccc2F)Oc2ncc(-c3ccc(F)cc3)cc2C1=O,-7,-2,0,-1,/
C/C=C/c1ccc([C@H]2[C@@H](CO)N(CC3CCCC3)C23CN(C(=O)CC2CC2)C3)cc1,-4,-1,1,-1,/
C[C@@]12C(=O)N(CCc3c[nH]c4ccccc34)CC(=O)N1[C@H]1c3ccccc3OC[C@@H]1[C@@H]2c1ccccc1,54*,-1,0,3,2
Cc1ccccc1-c1ccc([C@H]2[C@@H](CO)N3CCCCN(C(=O)Nc4cccc(F)c4)C[C@@H]23)cc1,-11,-1,3,-3,/
Cc1ccc(S(=O)(=O)Nc2ccc3c(c2)C(=O)N([C@H](C)CO)C[C@@H](C)[C@H](CN(C)S(C)(=O)=O)OCCCC[C@@H](C)O3)cc1,36*,-6,4,4,/
C[C@H]1CN([C@@H](C)CO)C(=O)Cc2cc(NS(=O)(=O)c3ccc(F)cc3)ccc2O[C@@H]1CN(C)S(C)(=O)=O,46*,12,7,5,/
O=C(NCC[C@@H]1CC[C@@H](NS(=O)(=O)Cc2ccccc2)[C@H](CO)O1)C1CCOCC1,?,2,-1,0,/
Cn1ccnc1SCC(=O)NC1CCCC1,6,3,31*,1,11
COCC(=O)N1CC2(C1)[C@H](c1ccc(-c3cccc(C)c3)cc1)[C@@H](CO)N2C(=O)C1CC1,-15,-1,0,-10,/
C[C@H](CO)N1C[C@H](C)[C@H](CN(C)Cc2ccc(Cl)c(Cl)c2)Oc2ccc(N(C)C)cc2CC1=O,3,2,0,19,/
Nc1ccc(N2CCN(c3ccc(F)cc3)CC2)cc1,4,1,-1,12,-12
Cc1noc(C)c1S(=O)(=O)Nc1ccc2c(c1)CC(=O)N([C@@H](C)CO)C[C@@H](C)[C@H](CN(C)C(=O)NC1CCCCC1)O2,22*,4,1,-2,/
COc1cc(/C=C/C(=O)OCC(=O)N2CCCC2)ccc1OCC#N,11,-14,11,31*,16
CC/C(=C\c1ccc(N(C)C)cc1)c1ccncc1,5,-5,2,28*,8
